Results filed as inconclusive are left out. Calls of active or inactive are those of the source. Unless noted, calls follow the shape of the dose curve; as a rule, active = well fitted curve in the direction sought with a large enough effect in the repeat runs; inconclusive = weak or mixed curves; inactive = no such curve, though single readings can be large; an effect the other way counts as inactive or inconclusive.
Assays:
[1] = qHTS assay to test for compound auto fluorescence at 535 nm (green) in HEK293 cells (AID 720680)
[2] = qHTS assay to test for compound auto fluorescence at 460 nm (blue) in HEK293 cell free culture (AID 720681)
Procedure, shortened: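 Compounds were added to cell-free DMEM with 10% FBS and fluorescence read directly. The blue channel used 405 nm excitation and 460 nm emission, with triamterene as the reference fluorophore.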

[3] = qHTS assay to test for compound auto fluorescence at 535 nm (green) in HEK293 cell free culture (AID 720682)
Procedure, shortened: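 DMEM + 10% FBS, cell-free; cpd or DMSO pinned in; Ex485/Em535 read; output as fluorescein-equivalent signal.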

[4] = qHTS assay to test for compound auto fluorescence at 590 nm (red) in HEK293 cell free culture (AID 720683)
Procedure, shortened: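 Cell-free wells of DMEM with 10% FBS received compound, and intrinsic fluorescence was read at excitation/emission 540/590 nm. Values expressed as equivalence to Rose Bengal sodium.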

[5] = qHTS assay to test for compound auto fluorescence at 590 nm (red) in HepG2 cell free culture (AID 720684)
Procedure, shortened: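 Auto fluorescence equivalency versus Rose Bengal sodium, red channel Ex/Em 540/590 nm; compounds in cell-free MEM/10% FBS; DMSO vehicle control.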

[6] = qHTS assay to test for compound auto fluorescence at 460 nm (blue) in HepG2 cell free culture (AID 720685)
Procedure, shortened: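 Cell-free plates of MEM plus 10% FBS received 23 nL compound or DMSO vehicle; blue-channel (405/460 nm) intensity scored against triamterene as reference fluorophore.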

[7] = qHTS assay to test for compound auto fluorescence at 535 nm (green) in HepG2 cell free culture (AID 720686)
[8] = qHTS assay to test for compound auto fluorescence at 460 nm (blue) in HepG2 cells (AID 720687)
Procedure, shortened: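 HepG2 cells in MEM with 10% FBS, attached overnight at 37 C, were exposed to compound or DMSO for 1 hr at 37 C, 5% CO2. Blue fluorescence was read at 405/460 nm, with triamterene as reference fluorophore.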

[9] = qHTS assay to identify small molecule antagonists of the glucocorticoid receptor (GR) signaling pathway - cell viability counter screen (AID 720693); also: nearly all actives have a fitted effect of over 55% in size
[10] = qHTS assay for identifying genotoxic compounds that show differential cytotoxicity against isogenic chicken DT40 cell lines with known DNA damage response pathways - wild type cell line (AID 743012); also: nearly all actives have a fitted effect of over 60% in size
Procedure, shortened: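 Viability by ATP luminescence (CellTiter-Glo, 30 min RT) after 40 h compound treatment at 37 C/5% CO2, using 300 parental DNA repair-proficient DT40 cells per well.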

[11] = qHTS assay for identifying genotoxic compounds that show differential cytotoxicity against isogenic chicken DT40 cell lines with known DNA damage response pathways - Rev3 mutant cell line (AID 743014); also: nearly all actives have a fitted effect of over 55% in size
[12] = qHTS assay for identifying genotoxic compounds that show differential cytotoxicity against isogenic chicken DT40 cell lines with known DNA damage response pathways - Rad54/Ku70 mutant cell line (AID 743015); also: nearly all actives have a fitted effect of over 60% in size
[13] = qHTS assay to identify small molecule antagonists of the androgen receptor (AR) signaling pathway - cell viability counter screen (AID 743033; also: nearly all actives have a fitted effect of over 45% in size)
[14] = qHTS assay to identify small molecule antagonists of the androgen receptor (AR) signaling pathway using the MDA cell line - cell viability counter screen (AID 743041; also: nearly all actives have a fitted effect of over 45% in size)
Procedure, shortened: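 Compound exposure lasted 16 h at 37C in MDA-kb2 AR-luc cells stimulated with R1881. Protease-based CellTiter-Fluor reagent was applied for the final 30 min and fluorescence measured.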

[15] = target: Glucocorticoid receptor (Homo sapiens) (UniProt P04150); assay: qHTS assay to identify small molecule agonists of the glucocorticoid receptor (GR) signaling pathway (AID 720691; active = well fitted activation curve with a large enough effect in the signal ratio in the repeat runs, not every such curve was filed as active; the % refers to the signal ratio)
Chain of Glucocorticoid receptor (Homo sapiens) (P04150 whole entry, looked up): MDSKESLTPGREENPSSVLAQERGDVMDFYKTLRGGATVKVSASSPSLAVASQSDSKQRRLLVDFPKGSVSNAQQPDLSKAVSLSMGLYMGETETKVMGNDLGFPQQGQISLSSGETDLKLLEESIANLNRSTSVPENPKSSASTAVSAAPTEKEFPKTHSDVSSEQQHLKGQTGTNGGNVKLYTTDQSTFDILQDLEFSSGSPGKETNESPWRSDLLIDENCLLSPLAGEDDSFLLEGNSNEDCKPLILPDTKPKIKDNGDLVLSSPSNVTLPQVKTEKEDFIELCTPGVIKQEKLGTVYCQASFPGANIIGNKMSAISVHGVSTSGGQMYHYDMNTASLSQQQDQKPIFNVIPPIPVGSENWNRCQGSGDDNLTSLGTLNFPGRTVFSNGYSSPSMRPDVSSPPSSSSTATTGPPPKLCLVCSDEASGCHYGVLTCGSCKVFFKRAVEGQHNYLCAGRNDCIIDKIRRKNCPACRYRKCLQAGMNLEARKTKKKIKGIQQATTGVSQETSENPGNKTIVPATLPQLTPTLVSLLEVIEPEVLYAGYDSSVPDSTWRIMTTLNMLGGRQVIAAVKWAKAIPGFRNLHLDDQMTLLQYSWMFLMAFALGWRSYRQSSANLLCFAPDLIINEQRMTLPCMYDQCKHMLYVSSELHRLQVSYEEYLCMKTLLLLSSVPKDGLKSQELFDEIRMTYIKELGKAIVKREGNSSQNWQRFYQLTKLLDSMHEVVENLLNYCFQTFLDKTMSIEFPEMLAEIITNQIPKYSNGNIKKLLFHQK
Procedure, shortened: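 Agonist-mode qHTS in HeLa cells stably expressing a glucocorticoid-response-element beta-lactamase reporter. Fluorescence intensity read with FRET substrate (2 h, room temperature) after 18 h compound treatment at 37 C.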

[16] = target: Glucocorticoid receptor (Homo sapiens) (UniProt P04150); assay: qHTS assay to identify small molecule antagonists of the glucocorticoid receptor (GR) signaling pathway (AID 720692; active = well fitted inhibition curve with a large enough effect in the signal ratio in the repeat runs, not every such curve was filed as active; the % refers to the signal ratio)
Procedure, shortened: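 Inhibition of dexamethasone-driven (5 nM final) beta-lactamase expression was measured in GRE-reporter HeLa cells over 18 h at 37C. Fluorescence was read after 2 h with the B/G FRET substrate at room temperature.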

Measured: Potency

CC(C)c1cc2c(cc1S(=O)(=O)O)[C@@]1(C)CCC[C@@](C)(C(=O)O)[C@@H]1CC2
not listed: [15] | [16]
inactive: all other assays above

CC(=O)c1ccccc1O
not listed: [15] | [16]
inactive: all other assays above

C/C=C(\C)C#N
not listed: [15] | [16]
inactive: all other assays above

Cc1nc2c([nH]1)c(=O)n(C)c(=O)n2Cc1ccco1
not listed: [12] | [16]
inactive: all other assays above

CC(C)(O)C#CC(C)(C)O
not listed: [15] | [16]
inactive: all other assays above

OC[C@]1(O)OC[C@@H](O)[C@H](O)[C@@H]1O
not listed: [15] | [16]
inactive: all other assays above

CN1CCCC1
not listed: [15] | [16]
inactive: all other assays above

c1ccc(CC2=NCCN2)cc1
not listed: [13] | [15] | [16]
inactive: all other assays above

O=C1NC(=O)[C@@]2(CCOc3ccc(F)cc32)N1
not listed: [11] | [15] | [16]
inactive: all other assays above

OCCCC1CCCCC1
not listed: [15] | [16]
inactive: all other assays above

CC(=O)OCC(=O)[C@@]1(O)CC[C@H]2[C@@H]3CCC4=CC(=O)CC[C@]4(C)[C@H]3C(=O)C[C@@]21C
not listed: [15] | [16]
inactive: all other assays above

CCCCCCCCCCCCCCCCC
not listed: [4]
inactive: all other assays above

COc1nc(N)nc2c1ncn2[C@@H]1O[C@H](CO)[C@@H](O)[C@@H]1O
not listed: [4] | [11]
inactive: all other assays above

— PubChem BioAssay (Tox21)
